This passage reports composite z-score and z-score results from PubChem BioAssay.

The test system of experiment [1] is Human papillomavirus type 1a protein E7 (residues 44-93). Kind of experiment: HPV1a E7 fragment binders on microarrays, primary screen, biochemical, small-molecule microarray, residues 44-93, 635 nm fluorescence (AID 1108).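 Further: E7 fragment applied at 1 µg/mL in TBST for 1 h at 4 C; score combines spot fluorescence with its signal to noise ratio.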 The following applies: small-molecule microarray binding, fluorescence 635 nm; higher = more signal.
Experiment [2] in a line: modulators of HCV replicon luciferase signal, primary screen, HCV replication inhibitor project, Huh7 cells, luciferase reporter (AID 1109).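 Further: huh7 hepatoma cells harbouring a luciferase neomycin HCV replicon reporter; luciferase luminescence as measure of HCV replicon replication; test concentration not given here.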 The settings on record: 48 h, higher = more signal. A general note: In antiviral work, replicon cells carry a viral genome segment that copies itself.
For experiment [3], the target named is Left-right determination factor 2 (Homo sapiens) (UniProt O00292). Kind of experiment: LEFTY2 binders on small-molecule microarrays, primary screen, biochemical, small-molecule microarray, 635 nm fluorescence scan (AID 1110). The settings on record: LEFTY2 binding, higher = more signal.
Experiment [4] addresses Calmodulin-1 (Homo sapiens) (UniProt P0DP23). Kind of experiment: CALM1 binders on microarrays, EGTA buffer, profiling panel, biochemical, small-molecule microarray, Cy5-labelled CALM1 (AID 1111).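 Further: labelled calmodulin applied in Tris saline Tween buffer holding calcium plus EGTA and DTT.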 The following applies: Cy5-CALM1 binding fluorescence, higher = more signal.
The target is the same in experiment [5]. In words: calcium-bound CALM1 binders on microarrays, profiling panel, artefact control for SMM control-protein annotation, biochemical, small-molecule microarray, Cy5-labelled CALM1, plus calcium (AID 1112).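 Further: score merges spot fluorescence with signal to noise from triplicate slides.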 The settings on record: Cy5-CALM1 binding fluorescence, higher = more signal.
Experiment [6] in a line: small-molecule microarray binders of probe aWnt5a, primary screen, biochemical, biotinylated probe, 635/667 nm fluorescence (AID 1113).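 Further: score merges 667 nm fluorescence intensity with signal-to-noise per printed feature.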 The following applies: higher = more signal.
Experiment [7] can be described thus: small-molecule microarray binders of probe aShh, primary screen, biochemical, biotinylated probe, 635/667 nm fluorescence (AID 1114).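 Further: probe is biotin-labelled aShh protein from a stem cell growth factor screen; measures binding of labelled protein to compounds printed on the slide; score merges feature fluorescence at 667 nm with signal-to-noise.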 The following applies: higher = more signal.
Experiment [8] in a line: small-molecule microarray binders of probe aNog, primary screen, biochemical, biotinylated probe, 635/667 nm fluorescence (AID 1115).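 Further: probe is biotinylated aNog protein used at 0.15 µg/mL for 1 h at 4 C; z-score combines 667 nm fluorescence of each spot with its signal to noise.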 The following applies: higher = more signal.
In experiment [9] the target is Torsin-1A-interacting protein 1 (Homo sapiens) (UniProt Q5JTV8). Kind of experiment: LAP1 binders from COS7 cell lysate, primary screen, small-molecule microarray, 635/667 nm fluorescence (AID 1116). The following applies: COS7-hLAP1 lysate binding, 635 nm fluorescence, higher = more signal.
The target in experiment [10] is Alpha-bungarotoxin (Bungarus multicinctus) (UniProt P60615). Kind of experiment: alpha-bungarotoxin binders on microarray, profiling panel, artefact control for SMM control protein annotation, biochemical, small-molecule microarray, Alexa647 label, 635/667 nm fluorescence (AID 1117). The settings on record: alpha-BTX-A647 binding fluorescence, higher = more signal.
Alpha-bungarotoxin (Bungarus multicinctus), sequence (P60615 whole entry, looked up): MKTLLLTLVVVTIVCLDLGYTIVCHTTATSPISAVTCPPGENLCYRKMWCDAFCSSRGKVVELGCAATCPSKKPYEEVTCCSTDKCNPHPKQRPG

Left-right determination factor 2 (Homo sapiens), sequence (O00292 whole entry, looked up): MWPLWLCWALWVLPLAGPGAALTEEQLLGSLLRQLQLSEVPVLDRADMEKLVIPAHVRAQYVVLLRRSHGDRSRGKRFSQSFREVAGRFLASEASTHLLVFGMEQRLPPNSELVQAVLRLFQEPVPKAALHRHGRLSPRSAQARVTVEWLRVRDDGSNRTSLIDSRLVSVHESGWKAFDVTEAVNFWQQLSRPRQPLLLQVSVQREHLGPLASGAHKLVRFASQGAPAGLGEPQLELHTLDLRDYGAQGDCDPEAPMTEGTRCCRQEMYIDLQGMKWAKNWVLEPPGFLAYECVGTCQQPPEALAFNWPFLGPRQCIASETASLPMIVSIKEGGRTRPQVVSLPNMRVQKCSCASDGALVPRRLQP
Torsin-1A-interacting protein 1 (Homo sapiens), sequence (Q5JTV8 whole entry, looked up): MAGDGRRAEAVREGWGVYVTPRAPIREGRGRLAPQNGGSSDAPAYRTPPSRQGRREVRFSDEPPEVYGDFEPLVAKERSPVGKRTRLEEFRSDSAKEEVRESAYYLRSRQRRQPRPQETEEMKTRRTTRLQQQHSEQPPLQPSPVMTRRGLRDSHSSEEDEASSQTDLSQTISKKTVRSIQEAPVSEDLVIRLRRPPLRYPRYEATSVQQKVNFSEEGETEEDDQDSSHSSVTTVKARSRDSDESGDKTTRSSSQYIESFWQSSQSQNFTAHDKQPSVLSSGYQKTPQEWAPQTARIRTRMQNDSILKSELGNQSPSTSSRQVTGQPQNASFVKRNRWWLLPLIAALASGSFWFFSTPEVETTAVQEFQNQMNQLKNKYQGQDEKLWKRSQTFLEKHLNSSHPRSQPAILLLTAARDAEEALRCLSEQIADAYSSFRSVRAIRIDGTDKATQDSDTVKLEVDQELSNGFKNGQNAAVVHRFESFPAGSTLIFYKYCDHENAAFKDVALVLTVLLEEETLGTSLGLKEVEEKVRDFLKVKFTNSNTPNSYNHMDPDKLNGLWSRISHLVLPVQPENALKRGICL

For `COC(=O)NCC=Cc1nc(CCCO)co1`, the composite z-score in [1] is 0.722; in [3], 0.493; in [4] it was -0.368; in [5] it was -0.98; in experiment [6], -0.0462; in experiment [7] it was 0.0141. Also, the composite z-score in experiment [8] is -0.137; in [9], 0.116; in experiment [10] it was -0.498. Moreover, the z-score in experiment [2] was -0.0343.
With `O=C1[C@H]2[C@H]3[C@H](O)[C@H](O)CC(=NOC[C@@H](O)COCc4ccco4)[C@H]3CC[C@H]2C(=O)N1Cc1ccccc1`, the composite z-score in experiment [1] was -1.01; in experiment [3], 0.665; in experiment [4], -0.684; in [5], -1.22; in experiment [6], -0.18; in experiment [7], -0.27. The composite z-score in experiment [8] is 0.0444; in experiment [9], -0.193; in experiment [10], -0.309. Further, the z-score in experiment [2] is -0.523.
In the case of `CCOC(=O)[C@H](CC(C)C)NC(=O)CCC1CC(OC(=O)NCc2cccc3ccccc23)CC2(CCCC(COC(=O)NCc3ccncc3)O2)O1` (stereo not given in full), the composite z-score in experiment [1] was 1.38; in [3] it was 0.554; in experiment [4], -0.118; in experiment [5], -0.376; in experiment [6] it was 0.0037; in [7], -0.0146. The composite z-score in experiment [8] was -0.036; in experiment [9], 0.526; in experiment [10] it was 0.267. The compound further yielded a z-score in experiment [2] of -1.
Regarding `CCN1C(=O)[C@H]2[C@H]3[C@H](O)[C@H](O)CC(=O)[C@H]3CC[C@H]2C1=O`, the composite z-score in experiment [1] is 0.566; in experiment [3], 0.872; in [4] it was -0.123; in experiment [5], -0.448; in [6], -0.0472; in experiment [7], 0.0278. The composite z-score in experiment [8] was -0.158; in [9], 0.161; in [10], 0.113. In addition, in [2], the z-score was -0.693.
`CC(C)(C)N1C(=O)[C@H]2[C@H]3[C@H](O)C=CC(=O)[C@@H]3CC[C@H]2C1=O`: the composite z-score in experiment [1] was 0.264; in [3] it was 0.296; in [4] it was 0.0361; in experiment [5] it was -0.586; in [6] it was -0.13; in [7], 0.0121. Also, the composite z-score in experiment [8] is 0.0637; in experiment [9], -0.288; in experiment [10], 0.0991. The z-score in experiment [2] was 0.133.
In the case of `CO[C@@H]1C=CCC(=O)N[C@@H](C)C(=O)OC[C@@H](OC)[C@H](C)CCCC(=O)OC[C@H]1C`, the composite z-score in experiment [1] is -2.89; in experiment [3], 1.41; in experiment [4], -1.23; in experiment [5], -2.04; in experiment [6] it was -0.0694; in [7], -0.206. Further, the figures for the composite z-score in experiment [8], in experiment [9] and in experiment [10] were -0.345, 0.95 and -0.11, respectively. In experiment [2], this compound yielded a z-score of -1.41.
As to `CCc1cc2c(nc1CC)CCN(CCC(C)=NO[C@@H](C)c1cn([C@H](CO)Cc3ccccc3)nn1)C2`, the composite z-score in experiment [1] was -0.296; in [3], 0.483; in [4] it was -0.41; in experiment [5] it was -0.555; in experiment [6], -0.096; in [7], -0.147. The composite z-score in experiment [8] was -0.203; in experiment [9], -0.11; in experiment [10] it was 0.312. Further, in experiment [2], the z-score was -2.1.
Turning to `O=C1C=C[C@@H](O)[C@@H]2[C@@H]3C(=O)N(C[C@@H]4CCCO4)C(=O)[C@@H]3CC[C@@H]12`, the composite z-score in experiment [1] is 0.0168; in [3] it was 0.449; in experiment [4], -0.202; in experiment [5] it was -0.78; in [6], -0.124; in [7] it was 0.111. Moreover, the composite z-score in experiment [8] was -0.176; in experiment [9], 0.206; in experiment [10], 0.33. This compound also returned a z-score in experiment [2] of -0.848.
Turning to `O=C1C[C@@H](O)[C@@H](O)[C@@H]2[C@@H]3C(=O)N(C[C@@H]4CCCO4)C(=O)[C@@H]3CC[C@@H]12`, the composite z-score is 0.27 in experiment [1]; 0.723 in experiment [3]; 0.187 in [4]; -0.426 in experiment [5]; -0.0239 in [6]; -0.106 in [7]. Also, the composite z-score was -0.303 in experiment [8], 0.119 in [9] and 0.506 in experiment [10]. In experiment [2], this compound had a z-score of -0.321.
With `CO[C@@H]1COC(=O)CC=C[C@@H](C)[C@@H]2C=C[C@H](O)[C@@H](COC(=O)CC=C[C@H]1C)O2`, the composite z-score was -0.913 in experiment [1]; 1.5 in [3]; -1.12 in experiment [4]; -2.14 in [5]; -0.224 in experiment [6]; -0.0146 in experiment [7]. For the same compound, the composite z-score in [8] is -0.349; in experiment [9], 0.27; in experiment [10], 0.149. In [2], this compound returned a z-score of 0.0581.
Regarding `COc1cccc([C@H]2Oc3ccc(OC)cc3C(=NOC[C@@H](O)[C@H]3O[C@@H]4OC(C)(C)O[C@@H]4[C@H]3O)[C@@H]2O)c1`, the composite z-score in experiment [1] was 0.0743; in experiment [3] it was 0.583; in experiment [4], -0.284; in experiment [5], -0.273; in [6], -0.139; in [7], -0.304. Further, the composite z-score was -0.409 in [8], 0.64 in [9] and -0.106 in experiment [10]. For the same compound, the z-score in experiment [2] was 4.33.
Take `C#CCCCON=C1[C@H]2CCn3c(=O)n(C)c(=O)n3[C@H]2[C@H](O)[C@@H]2O[C@H]12`: the composite z-score in experiment [1] was 0.371; in [3], 0.503; in [4] it was -0.266; in experiment [5], -0.792; in experiment [6], -0.0486; in [7], 0.0723. In addition, the composite z-score was 0.0762 in [8], 0.35 in experiment [9] and 0.0727 in experiment [10]. The same compound registered a z-score in experiment [2] of 0.818.
